Source: the supplement of paper PMC3545927
The list shows a part of the results. How many sequences the whole screen found active is unknown.

Molecular target: furin, P09958
Assay: furin cleavage Z-score vs untreated control; higher = more cleavage, active = 3.5 or more, inactive = 1 or less, 8 variable residues between constant flanks
Method in brief: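 Purified furin cleaved 8-mer peptides that were fused to a cDNA oligonucleotide and held on magnetic beads by their N-terminus. Each 0.01 ml reaction used a 1:10 enzyme:substrate ratio in 50 mM HEPES pH 7.5 with CaCl2 and NaCl and ran 7.5, 15 or 30 min. Released DNA was adapter-tagged by PCR and sequenced, and read counts gave abundance. The cleavage Z-score came from log counts against furin-free reactions, lowess-adjusted and scaled by median absolute deviation.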

Sequence of furin, P09958 (P09958 whole entry): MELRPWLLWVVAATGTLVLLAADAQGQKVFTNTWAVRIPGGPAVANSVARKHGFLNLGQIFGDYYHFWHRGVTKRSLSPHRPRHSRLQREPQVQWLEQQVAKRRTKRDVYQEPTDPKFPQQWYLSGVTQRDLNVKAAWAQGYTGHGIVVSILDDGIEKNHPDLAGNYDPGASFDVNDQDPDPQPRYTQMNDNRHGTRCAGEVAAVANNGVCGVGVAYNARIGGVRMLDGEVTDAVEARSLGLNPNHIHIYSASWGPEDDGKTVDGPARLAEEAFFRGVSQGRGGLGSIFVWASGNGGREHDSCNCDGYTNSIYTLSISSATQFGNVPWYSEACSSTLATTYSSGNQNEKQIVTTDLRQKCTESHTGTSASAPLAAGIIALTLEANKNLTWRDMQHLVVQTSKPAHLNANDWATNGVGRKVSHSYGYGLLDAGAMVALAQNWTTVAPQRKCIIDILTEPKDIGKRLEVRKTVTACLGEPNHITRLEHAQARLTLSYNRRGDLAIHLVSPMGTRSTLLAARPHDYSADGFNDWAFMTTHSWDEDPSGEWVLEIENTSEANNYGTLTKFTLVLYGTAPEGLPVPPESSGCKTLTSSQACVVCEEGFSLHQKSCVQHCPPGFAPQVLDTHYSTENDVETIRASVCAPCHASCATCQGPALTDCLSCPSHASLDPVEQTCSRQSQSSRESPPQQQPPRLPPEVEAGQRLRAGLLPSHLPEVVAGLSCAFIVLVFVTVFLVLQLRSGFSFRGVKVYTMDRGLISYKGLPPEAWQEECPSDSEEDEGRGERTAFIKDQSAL

Sequence	furin cleavage Z-score (7.5 min)	furin cleavage Z-score (15 min)	furin cleavage Z-score (30 min)
CAIEPRSFSQAGNASASA [TR3]	-0.606 (inactive)	-1.14 (inactive)	-0.409 (inactive)
CATTPKSGSWAGNASASA [HC51]	-0.56 (inactive)	-0.574 (inactive)	-0.879 (inactive)
CARPRRYLYQAGNASASA [FS-2285]	3.25	3.5	5.12 (active)
CARPRRSIVFAGNASASA [FS-3229]	4.51 (active)	5.67 (active)	7.41 (active)
CAKPARLIVFAGNASASA [HC1448]	0.00411 (inactive)	-1.12 (inactive)	-1.48 (inactive)
CASRPCSAHLAGNASASA [HC2493]	0.596 (inactive)	1.57	0.79 (inactive)
CARRRRSSSTAGNASASA [FS-3068]	8.2 (active)	7.85 (active)	5.87 (active)
CARRRRSSSVAGNASASA [FS-2299]	3.15	3.17	3.52 (active)
CARRNRSTSTAGNASASA [FS-2072]	4.22 (active)	6.96 (active)	4.29 (active)
CARRDRSTSIAGNASASA [FS-3203]	-0.171 (inactive)	0.756 (inactive)	1.79
CADDEVVTSTAGNASASA [HC2291]	0.608 (inactive)	0.354 (inactive)	-0.134 (inactive)
CARSFRTASVAGNASASA [FS-3078]	0.727 (inactive)	0.141 (inactive)	1.09
CARRSRAASVAGNASASA [FS-1839]	1.46	1.72	3.72 (active)
CALRKRSSSTAGNASASA [FS-3179]	0.00727 (inactive)	0.0326 (inactive)	-0.921 (inactive)
CAMEECDQHLAGNASASA [HC32]	-1.25 (inactive)	-0.295 (inactive)	0.17 (inactive)
CAGKAIPLEVAGNASASA [HC849]	-0.874 (inactive)	-0.849 (inactive)	-0.983 (inactive)
CAEVVGSTWVAGNASASA [HC122]	-0.227 (inactive)	0.0769 (inactive)	0.871 (inactive)
CASTDCSAHLAGNASASA [HC2511]	-0.745 (inactive)	-1.14 (inactive)	1.19
CATPPRERRGAGNASASA [FS-1095]	-0.768 (inactive)	-0.415 (inactive)	-0.163 (inactive)
CAPHRRRRRGAGNASASA [FS-555]	5.9 (active)	4.87 (active)	5.4 (active)
CAVIPVRRRGAGNASASA [HC730]	-0.464 (inactive)	0.132 (inactive)	-0.326 (inactive)
CAPGHLRRRGAGNASASA [FS-1046]	-0.0765 (inactive)	0.0326 (inactive)	0.261 (inactive)

Sequence	furin cleavage Z-score (7.5 min)	furin cleavage Z-score (15 min)	furin cleavage Z-score (30 min)
CAAPKRRRRGAGNASASA [FS-323]	4.98 (active)	4.92 (active)	3.74 (active)
CALFRRRRRGAGNASASA [FS-606]	5.12 (active)	5.02 (active)	5.06 (active)
CAAPARERRGAGNASASA [FS-6]	7.34 (active)	8.29 (active)	7.48 (active)
CAHGLVSFLVAGNASASA [HC542]	0.693 (inactive)	-0.401 (inactive)	0.576 (inactive)
CAVDYPYRLWAGNASASA [HC465]	0.139 (inactive)	0.651 (inactive)	1.32
CATGPCSGSWAGNASASA [HC1856]	-0.371 (inactive)	-0.739 (inactive)	-1.48 (inactive)
CARLKKFQEAAGNASASA [FS-2987]	-0.948 (inactive)	-1.1 (inactive)	-1.63 (inactive)
CAGENLYFQSAGNASASA [TV1]	-1.03 (inactive)	-1.63 (inactive)	-0.511 (inactive)
CAPINAYTTGAGNASASA [HC1191]	0.157 (inactive)	0.17 (inactive)	0.965 (inactive)
CAAERRHYRPAGNASASA [FS-969]	0.389 (inactive)	0.437 (inactive)	0.0544 (inactive)
CAAERRRRRGAGNASASA [FS-2]	4.28 (active)	3.26	2.64
CACHRRMRRGAGNASASA [FS-404]	10.7 (active)	8.52 (active)	8.21 (active)
CAAESRACRGAGNASASA [FS-742]	-0.725 (inactive)	-0.739 (inactive)	-0.66 (inactive)
CADEVDNKVKAGNASASA [CS4]	-0.725 (inactive)	-1.22 (inactive)	-1.28 (inactive)
CAPGAATAFVAGNASASA [HC1072]	0.989 (inactive)	1.72	0.199 (inactive)
CASVAATLGFAGNASASA [HC789]	1.93	0.468 (inactive)	0.352 (inactive)
CARSADGRRFAGNASASA [FS-1654]	-0.463 (inactive)	-0.885 (inactive)	-0.419 (inactive)
CAKDYRRIRFAGNASASA [FS-173]	0.143 (inactive)	-0.374 (inactive)	0.736 (inactive)
CAILTRRRRFAGNASASA [FS-1347]	8.01 (active)	8.67 (active)	7.5 (active)
CAGLRRRRRFAGNASASA [FS-531]	7.13 (active)	8.7 (active)	7.24 (active)
CARVARRRRFAGNASASA [FS-1164]	8.04 (active)	10 (active)	7.4 (active)
CATQVRRRRFAGNASASA [FS-1497]	6.78 (active)	10.5 (active)	7.46 (active)
